Source: PubChem BioAssay (several laboratories)
Anthrax LF prot: inhibitors of Bacillus anthracis lethal factor protease. P15917. multiplex microsphere protease cleavage assay, LF. inhibition, % at 10 µM. actives 0.12% (n = 360,000); also: plate controls were buffer without enzyme for full effect and enzyme alone for no effect
BoNT-F LC inh: blocks Botulinum neurotoxin F light chain protease; inhibition, % at 10 µM; AID 588497; actives 0.22% (n = 360,000); Multiplex microsphere protease cleavage assay, flow cytometry; in the data active = inhibition above about 35%, passing the limit was not always enough; inconclusive = no clear call, values can overlap the other calls; also: plate controls were buffer without enzyme for full effect and enzyme alone for no effect
BoNT A protease: inhibitors of Botulinum neurotoxin A light chain protease; multiplex microsphere protease substrate cleavage, flow cytometry; inhibition, % at 10 µM; actives 0.17% (n = 360,000); also: plate controls were buffer without enzyme for full effect and enzyme alone for no effect
Bead autofluor: counter-screen for toxin protease inhibitors: compound fluorescence; compound autofluorescence counterscreen, microsphere flow cytometry; stronger effect = higher value; actives 3.1% (n = 360,000); AID 624483; fluorescence intensity (test concentration not listed); in the data active = fluorescence intensity above about 16000; inconclusive = no clear call, values can overlap the other calls
3CLpro inhibitor: SARS-CoV 3CLpro protease inhibition; P0C6X7; recombinant SARS-CoV 3CLpro, quenched FRET peptide cleavage; inhibition, % at 6 µM; AID 1706; actives 0.14% (n = 290,000); in the data active = inhibition above about 12%
VHR inh abs: inhibitors of human VHR1 phosphatase (DUSP3) | inhibition, % at 13.3 µM | actives 0.52% (n = 290,000) | P51452 | recombinant VHR phosphatase, pNPP absorbance | AID 1654; in the data active = inhibition above about 50%
Active calls of the source: *; ? = inconclusive; . = not tested or not shown; ! = not confirmed by another sample. This is a sample that favours compounds with a hit; in the whole collection about 3.9% have one here. Rule as the data show it, unless noted: active = inhibition above about 30%; inconclusive = no clear call, values can overlap the other calls; inactive = below that.

SMILES	Anthrax LF prot	BoNT-F LC inh	BoNT A protease	Bead autofluor	3CLpro inhibitor	VHR inh abs
O=C(Oc1coc(CSc2nnc(NC(=O)c3cccs3)s2)cc1=O)c1ccccc1	0	0	1	2302	2	1
CCn1c(SCC(=O)Nc2nc3ccc(OC)cc3s2)nc2c1c(=O)n(C)c(=O)n2C	-5	4	5	21795*	3	10
c1ccc2c(c1)COc1c3ncccc3nn1-2	-5	-6	0	3059	.	.
CCC(CC)N1CCN(S(=O)(=O)c2ccc(OC)cc2)CC1	10	?	0	2945	-2	-8
COCCN(C(=O)CSc1nnc(C)n1-c1ccc(C)cc1)c1c(N)n(Cc2ccccc2)c(=O)[nH]c1=O	-12	-84	-50	17749*	.	.
COc1ccc(C2=NOC3(CC(=O)N(c4ccc(C)cc4)C3=O)C2)c(OC)c1 (stereo not given)	1	3	2	22248*	2	17
COc1ccc(NC(=O)C2c3ccccc3OCC(=O)N2CCc2ccccc2)cc1 (stereo not given)	-6	0	0	6330	.	.
CC(=O)NNC(=O)c1[nH]c2ccc(Br)cc2c1-c1ccccc1	-14	-9	-1	3673	3	-2
COc1ccc(/C=C/C(=O)NCc2c(C)nn(C)c2C)cc1COc1ccc(Br)cc1	-3	20	3	8036	-1	29
Cc1nn(C(=O)c2cccnc2)c(C)c1Sc1ccccc1	-4	-11	-3	4274	-3	-2
CCOc1ccc(-n2c(Cc3cc(=O)[nH]c(=O)[nH]3)nnc2SCC)cc1	0	4	?	19071*	1	5
O=C(COC(=O)Cc1ccc(Br)cc1)Nc1ccc(Cl)cn1	-1	-5	0	5415	.	.
CCN(CCc1ccccc1)c1ccc2c(c1)C1CC2CCN1Cc1ccccc1 (stereo not given)	-3	-7	-1	3910	.	.
COC(=O)N1c2ccccc2C=Cc2ccccc21	9	6	1	4077	4	14
Cc1cc([N+](=O)[O-])nn1Cc1c(F)c(F)c(F)c(F)c1F	-16	14	10	18842*	-1	30
O=C(Nc1c(Cl)cccc1Cl)c1cc(=O)n(Cc2ccccc2)c(=O)[nH]1	2	-1	?	21337*	5	3
Cc1ccc(NC(=S)N(CCCN2CCOCC2)Cc2ccccn2)cc1	-1	0	0	8443	-3	2
O=C(Cc1ccccc1[N+](=O)[O-])NCC(=O)c1ccc2c(c1)OCO2	-4	-12	0	3429	.	.
CC(=O)Nc1ccc(NC(=O)CSc2nnc(C)c(=O)[nH]2)cc1	-1	-1	0	3008	5	-2
Cc1cccc(NC(=O)COc2ccc3c(c2)CCC3)n1	-5	13	4	4094	.	.
NC(=O)C1CCN(C(=O)CC(c2ccccc2)c2ccccc2)CC1	-1	?	?	4043	4	6
Cc1cc(S(=O)(=O)Nc2cccc(C(=O)O)c2)c(C)c(S(=O)(=O)c2ccc(Cl)cc2)c1	2	0	5	3561	-1	30
CCC(=NCCO)c1c(O)n(-c2ccc(Cl)cc2)c(=O)[nH]c1=O	-6	-6	-3	23929*	3	13
Cc1cc(S(=O)(=O)NC(C)C)ccc1OCC(=O)N1CCN(Cc2ccc3c(c2)OCO3)CC1	-2	-6	1	6991	1	22
CCNc1c(NS(=O)(=O)c2ccc(F)c(Cl)c2)c(=O)oc2ccccc12	-9	-15	3	3828	2	12
SMILES	Anthrax LF prot	BoNT-F LC inh	BoNT A protease	Bead autofluor	3CLpro inhibitor	VHR inh abs
COc1ccc(OCCn2ccnc2)cc1	-7	-5	-4	3725	-1	14
CCOC(=O)C1CCN(Cc2c(O)ccc3ccccc23)CC1	-1	1	?	19910*	-4	18
O=C(OCc1ccc(COC(=O)c2cccnc2Cl)cc1)c1cccnc1Cl	-7	-4	0	4600	3	17
N#CCCN(CCC#N)c1nncs1	0	1	0	3072	-3	-5
COc1ccc(-c2n[nH]c(=S)n2N)c(OC)c1	9	-6	-2	3756	1	4
Cc1ccc(OCCCCn2ccnc2)c(Cl)c1	-15	8	7	19999*	-1	-4
CC(=O)NCC(=O)NC1CC(C)(C)Cc2c1cnn2-c1ccccc1 (stereo not given)	2	?	0	2922	-5	12
CCOC(=O)c1c(C)oc2c1c(C=NCC1CCCO1)c(O)c1ccccc12 (stereo not given)	2	20	0	3502	5	51*
Cc1ccc(N(C(=O)Cn2nnc(-c3ccc(F)cc3)n2)C(CC(C)C)C(=O)NCC2CCCO2)cc1 (stereo not given)	0	-4	-1	23138*	4	35
Cc1ccc(C)c(NC(=O)CCC(=O)NNC(=O)c2cccc([N+](=O)[O-])c2)c1	1	-4	?	24147*	0	-11
CCOc1cc(/C=C(\C#N)C(=O)Nc2cccc(C(=O)O)c2)ccc1OCc1ccc(Br)cc1	0	9	0	5668	5	53*
Cc1ccc(SCC(=O)NCCN2C(=O)CSC2=O)cc1C	-1	1	0	23097*	3	14
O=S(=O)(Nc1ccc2c(c1)nc1n2CCOC1)c1ccccc1	2	12	6	19895*	-4	-2
O=C(CSc1nnc(SCc2cccc3ccccc23)s1)c1ccc2c(c1)OCO2	0	3	6	19293*	-2	12
CCOC(=O)Cn1cnc2c(nnn2-c2ccc(F)cc2)c1=O	-5	2	0	6029	-3	17
C=CCOc1ccc(/C=C/C(=O)OCC(=O)NCc2ccco2)cc1	5	4	2	5744	.	.
CCOC(=O)c1ccc(NC(=O)N(CC)CC)cc1	1	-1	?	20244*	-5	-9
CCOC(=O)C(CC)Sc1nnc2n1C(C)(C)Cc1ccccc1-2 (stereo not given)	-7	-6	0	8797	4	19
C=C(C)CSc1nnc([C@@H](NC(=O)OC(C)(C)C)C(C)CC)o1 (stereo not given in full)	-1	5	?	20796*	1	-31
CC1CCc2sc(C(=O)NCc3ccc(F)cc3)cc2C1 (stereo not given)	-5	-6	?	24108*	-3	12
Cc1cccc(Cn2nnc3c2C(=O)c2ccccc2C3=O)c1	-2	-3	0	16137*	4	13
Cn1c(SCc2cccc3ccccc23)nnc1-c1ccco1	1	-4	0	2599	-2	10
CCN=C1S/C(=C\c2cn(CC)c3ccccc23)C(=O)N1CC	-2	-1	0	2772	-4	-2
COc1ccc(C(=O)N(CCCO)C(C)C(=O)NC2CCCCC2)cc1OC (stereo not given)	1	4	?	21753*	2	14
CCN(CC)S(=O)(=O)c1ccc(Cl)c(C(=O)OC)c1	1	-4	?	17005*	1	-2
Cc1cc(NC(=O)COc2cccc3cccnc23)no1	.	.	.	.	-9	4
CCC(CC)c1nnc(NC(=O)Oc2ccccc2)s1	7	42*	4	5722	-3	29
COc1ccc(N(CC(=O)NCCSC2CCCCC2)S(C)(=O)=O)c(OC)c1	-1	-10	?	18476*	6	-17
